According to PubChem BioAssay AID1159580 (chemical genetic matrix, 2015):
The whole screen tested about 5,500 compounds, of which about 2,000 (36%) were called active. Another 18% or so got no clear call; they are omitted. Cut-off read from the data, not from the text of the source: active = normalized growth mostly below about 0.91 (no sharp cut-off); inconclusive = no clear call, values can overlap the other calls; inactive = mostly above about 0.92. Some of the results follow.

Test: chemical genetic growth profiling, strain panel (AID 1159580);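 note: tested at 20 µM; growth read once vehicle control cultures reached saturation at 30 °C; 1 = growth at the plate median or of vehicle wells; lower values mean less growth of the strain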
Settings: growth OD

Measured: normalized growth

CCOc1ccc(NC(C)=O)cc1
inactive: S. cerevisiae deletion strains, locus YJR075W, strain HOC1, stronger effect = lower value 1.02 | S. cerevisiae deletion strains, locus YKL009W, strain mrt4, stronger effect = lower value 0.978 | S. cerevisiae deletion strains, locus YKL068W, stronger effect = lower value 0.976 | S. cerevisiae deletion strains, locus YKL085W, strain MDH1 (second series), stronger effect = lower value 0.985 | S. cerevisiae deletion strains, locus YKL085W, strain MDH1, stronger effect = lower value 0.985 | S. cerevisiae deletion strains, locus YKL160W, strain elf1, stronger effect = lower value 1.02 | S. cerevisiae deletion strains, locus YKL190W, strain CNB1, stronger effect = lower value 0.994 | S. cerevisiae deletion strains, locus YKR001C, strain vps1, stronger effect = lower value 0.98 | S. cerevisiae deletion strains, locus YKR026C, strain gcn3, stronger effect = lower value 1.01 | S. cerevisiae deletion strains, locus YKR091W, strain srl3, stronger effect = lower value 1.01 | S. cerevisiae deletion strains, locus YLL001W, strain dnm1, stronger effect = lower value 1.01 | S. cerevisiae deletion strains, locus YLL026W, stronger effect = lower value 1.01 | S. cerevisiae deletion strains, locus YLL041C, strain sdh2, stronger effect = lower value 1.02 | S. cerevisiae deletion strains, locus YLR027C, strain aat2, stronger effect = lower value 1.01 | S. cerevisiae deletion strains, locus YLR039C, strain RIC1, stronger effect = lower value 1.01 | S. cerevisiae deletion strains, locus YLR058C, strain SHM2, stronger effect = lower value 0.994 | S. cerevisiae deletion strains, locus YLR102C, strain apc9, stronger effect = lower value 0.976 | S. cerevisiae deletion strains, locus YLR113W, strain HOG1, stronger effect = lower value 0.997 | S. cerevisiae deletion strains, locus YLR221C, strain rsa3, stronger effect = lower value 0.999 | S. cerevisiae deletion strains, locus YLR258W, strain gsy2, stronger effect = lower value 1.02 | S. cerevisiae deletion strains, locus YLR262C, strain YPT6 (second series), stronger effect = lower value 1.03 | S. cerevisiae deletion strains, locus YLR262C, strain YPT6, stronger effect = lower value 0.999 | S. cerevisiae deletion strains, locus YLR268W, strain sec22, stronger effect = lower value 1.01 | S. cerevisiae deletion strains, locus YLR320W, strain mms22, stronger effect = lower value 1 | S. cerevisiae deletion strains, locus YLR330W, strain CHS5, stronger effect = lower value 0.993 | S. cerevisiae deletion strains, locus YLR342W, strain FKS1 (second series), stronger effect = lower value 0.957 | S. cerevisiae deletion strains, locus YLR342W, strain FKS1, stronger effect = lower value 1.03 | S. cerevisiae deletion strains, locus YLR357W, strain rsc2, stronger effect = lower value 1.01 | S. cerevisiae deletion strains, locus YLR370C, strain arc18, stronger effect = lower value 1.01 | S. cerevisiae deletion strains, locus YLR371W, strain rom2, stronger effect = lower value 0.962 | S. cerevisiae deletion strains, locus YLR384C, strain iki3, stronger effect = lower value 1.02 | S. cerevisiae deletion strains, locus YLR418C, strain cdc73, stronger effect = lower value 1 | S. cerevisiae deletion strains, locus YML016C, strain PPZ1, stronger effect = lower value 0.996 | S. cerevisiae deletion strains, locus YML032C, strain rad52, stronger effect = lower value 0.994 | S. cerevisiae deletion strains, locus YML120C, strain ndi1, stronger effect = lower value 1.02 | S. cerevisiae deletion strains, locus YML124C, strain tub3, stronger effect = lower value 0.99 | S. cerevisiae deletion strains, locus YMR058W, strain fet3, stronger effect = lower value 1.01 | S. cerevisiae deletion strains, locus YMR078C, strain ctf18, stronger effect = lower value 0.991 | S. cerevisiae deletion strains, locus YMR125W, strain sto1, stronger effect = lower value 1.02 | S. cerevisiae deletion strains, locus YMR129W, stronger effect = lower value 1.01 | S. cerevisiae deletion strains, locus YMR205C, strain PFK2, stronger effect = lower value 1.03 | S. cerevisiae deletion strains, locus YMR223W, strain ubp8, stronger effect = lower value 0.988 | S. cerevisiae deletion strains, locus YMR231W, strain pep5, stronger effect = lower value 1.01 | S. cerevisiae deletion strains, locus YMR263W, strain SAP30, stronger effect = lower value 1.01 | S. cerevisiae deletion strains, locus YMR307W, strain GAS1, stronger effect = lower value 0.978 | S. cerevisiae deletion strains, locus YNL067W, strain RPL9B, stronger effect = lower value 1.03 | S. cerevisiae deletion strains, locus YNL071W, strain lat1, stronger effect = lower value 1.01 | S. cerevisiae deletion strains, locus YNL128W, strain TEP1, stronger effect = lower value 1.02 | S. cerevisiae deletion strains, locus YNL153C, strain GIM3, stronger effect = lower value 1.01 | S. cerevisiae deletion strains, locus YNL183C, strain NPR1, stronger effect = lower value 0.995 | S. cerevisiae deletion strains, locus YNL209W, strain ssb2, stronger effect = lower value 1.02 | S. cerevisiae deletion strains, locus YNL233W, strain BNI4, stronger effect = lower value 1.01 | S. cerevisiae deletion strains, locus YNL248C, strain rpa49, stronger effect = lower value 1.02 | S. cerevisiae deletion strains, locus YNL250W, strain rad50, stronger effect = lower value 0.991 | S. cerevisiae deletion strains, locus YNL271C, strain bni1, stronger effect = lower value 0.972 | S. cerevisiae deletion strains, locus YNL298W, strain CLA4, stronger effect = lower value 0.989 | S. cerevisiae deletion strains, locus YNL307C, strain MCK1, stronger effect = lower value 0.991 | S. cerevisiae deletion strains, locus YNL322C, strain KRE1 (second series), stronger effect = lower value 1.01 | S. cerevisiae deletion strains, locus YNL322C, strain KRE1, stronger effect = lower value 1 | S. cerevisiae deletion strains, locus YNR049C, strain mso1, stronger effect = lower value 1.02 | S. cerevisiae deletion strains, locus YNR052C, strain pop2, stronger effect = lower value 0.987 | S. cerevisiae deletion strains, locus YOL006C, strain TOP1, stronger effect = lower value 1.15 | S. cerevisiae deletion strains, locus YOL012C, strain htz1 1.55 | S. cerevisiae deletion strains, locus YOL147C, strain pex11, stronger effect = lower value 0.993 | S. cerevisiae deletion strains, locus YOR001W, strain rrp6, stronger effect = lower value 1.02 | S. cerevisiae deletion strains, locus YOR061W, strain CKA2, stronger effect = lower value 0.996 | S. cerevisiae deletion strains, locus YOR069W, strain VPS5, stronger effect = lower value 1.07 | S. cerevisiae deletion strains, locus YOR070C, strain gyp1, stronger effect = lower value 1.02 | S. cerevisiae deletion strains, locus YOR080W, strain dia2, stronger effect = lower value 1.02 | S. cerevisiae deletion strains, locus YOR083W, strain WHI5, stronger effect = lower value 1.02 | S. cerevisiae deletion strains, locus YOR106W, strain vam3, stronger effect = lower value 1.01 | S. cerevisiae deletion strains, locus YOR136W, strain idh2, stronger effect = lower value 0.996 | S. cerevisiae deletion strains, locus YOR144C, strain elg1, stronger effect = lower value 0.997 | S. cerevisiae deletion strains, locus YOR184W, strain ser1, stronger effect = lower value 0.973 | S. cerevisiae deletion strains, locus YOR231W, strain MKK1, stronger effect = lower value 0.978 | S. cerevisiae deletion strains, locus YOR265W, strain rbl2, stronger effect = lower value 1.01 | S. cerevisiae deletion strains, locus YOR270C, strain vph1, stronger effect = lower value 1.02 | S. cerevisiae deletion strains, locus YOR290C, strain snf2, stronger effect = lower value 1.01 | S. cerevisiae deletion strains, locus YOR316C, strain cot1, stronger effect = lower value 0.983 | S. cerevisiae deletion strains, locus YPL051W, strain arl3, stronger effect = lower value 1 | S. cerevisiae deletion strains, locus YPL055C, strain LGE1, stronger effect = lower value 1.05 | S. cerevisiae deletion strains, locus YPL078C, strain atp4, stronger effect = lower value 1.01 | S. cerevisiae deletion strains, locus YPL106C, strain sse1, stronger effect = lower value 1.02 | S. cerevisiae deletion strains, locus YPL240C, strain hsp82, stronger effect = lower value 1.02 | S. cerevisiae deletion strains, locus YPL241C, strain CIN2, stronger effect = lower value 1.04 | S. cerevisiae deletion strains, locus YPL256C, strain CLN2, stronger effect = lower value 1.01 | S. cerevisiae deletion strains, locus YPR119W, strain clb2, stronger effect = lower value 0.989 | S. cerevisiae deletion strains, locus YPR141C, strain kar3, stronger effect = lower value 0.993 | S. cerevisiae deletion strains, locus YPR163C, strain tif3, stronger effect = lower value 0.995 | S. cerevisiae deletion strains, locus YPR167C, strain met16, stronger effect = lower value 0.978 | S. cerevisiae deletion strains, strain wtn01, stronger effect = lower value 0.989 | S. cerevisiae strains, strain wild type, stronger effect = lower value 0.992
